Compound activity (PubChem)
Compounds with a hit are over-represented: about 7.9% of the library has one in this group of screens.
FMDV inh – High Throughput Screening for Foot and Mouth Disease Virus Antivirals; FMDV antiviral cell-based qHTS; Potency, µM (doses to about 57.9 µM), most hits filed as inhibitors; 1.2% of 410,000 active; AID 1159524, 2015; calls by dose curve; tested in HEK293T cells; note: read-out not given here; nearly all actives have a fitted effect of over 45% in size
Lassa entry inh – qHTS for Inhibitors of binding or entry into cells for Lassa Virus. Lassa virus pseudotype entry inhibition, cell reporter. 1.2% of 300,000 active. Potency, µM (top dose mostly 37.9 µM), actives largely listed as inhibitors. AID 540256, 2011; calls by dose curve; tested in HEK293 cells; note: nearly all actives have a fitted effect of over 50% in size
HCV inhibitor – qHTS Assay for Inhibitors of Hepatitis C Virus (HCV). Huh7.5.1 HCVcc-Cre infection, luciferase reporter, 44 h. Potency, µM (highest dose often 41.8 µM), hits mostly inhibitors. 3.4% of 340,000 active; active = well fitted inhibition curve with a large enough effect; inconclusive = small, poorly fitted or top-dose-only effect, or another doubt; inactive = no such curve, though single readings can be large or run the other way
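Cells seeded at 1,000/well and cultured 4 h, then compounds added followed by HCVcc-Cre virus (~0.5 moi). After 44 h further culture, luciferase substrate was added, plates held 15 min at room temperature, and luminescence read for 15 sec.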
HCMV antiviral – qHTS Assay for inhibitors of the human cytomegalovirus (HCMV). activity change, negative = inhibition, % at 57.5 µM. HFF cells, HCMV-luciferase reporter, 72 h; stronger effect = lower value. 4.5% of 410,000 active; in the data active = activity change below about -60%; inconclusive = no clear call, values can overlap the other calls; inactive = above about -39%
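Steps: HFFs plated, 16 h 37C; compounds added; HCMV-luciferase added to MOI 1 PFU/cell; 72 h 37C; OneGlo reagent, 5 min room temperature; luminescence read, normalized to controls.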
Marburg entry inh – qHTS for inhibitors of binding or entry into cells for Marburg Virus | Marburg virus pseudotyped entry inhibition, cell reporter | Potency, µM (top dose mostly 37.8 µM), most hits filed as inhibitors | 1.8% of 300,000 active; calls by dose curve; tested in HEK293 cells
Numbers stand for hits; i = inactive; ? = inconclusive; nt = no result given; + = active, no number; ! = repeats disagree.

SMILES	FMDV inh	Lassa entry inh	HCV inhibitor	HCMV antiviral	Marburg entry inh
CCN(CC)CCNC(=O)c1ccc(N2CCCCC2)c(NS(=O)(=O)c2ccc(C)cc2)c1	i	i	11µM	?	?
Cc1ccc(NC(=O)CCS(=O)(=O)c2cc3[nH]c(=O)c(=O)[nH]c3cc2C)cc1	i	i	i	?	i
CCN(Cc1ccncc1)Cc1ccc2c(c1)CN(C(=O)c1ccc(C)cc1)CCO2	i	nt	nt	nt	nt
C=CC[C@@H](CC(=O)N(CCO)Cc1ccccc1)C(=O)NC[C@H](OC(=O)[C@@H](CC=C)Cc1ccc(F)cc1)c1ccccc1	14.1µM	nt	?	i	nt
COc1ccc(Nc2nc(N)nc(CN3CCC(C)CC3)n2)cc1	i	i	i	-91	i
Cc1ccc(-c2cc(C(F)F)n3ncc(C(=O)Nc4c(C)nn(Cc5c(Cl)cccc5Cl)c4C)c3n2)cc1	i	?	i	-77	i
COc1ccc(OC)c(NC(=O)CSC2=NN3CCCC(=O)N=C3S2)c1	i	i	i	i	i
CCN(CC)CCOC(=O)c1ccc(NC(=O)c2cn(-c3ccccc3)nc2-c2cccs2)cc1	i	?	7.94µM	i	?
COc1cccc2cc(-c3nc4sc(C(=O)Nc5ccc(F)cc5F)c(C)c4c(=O)[nH]3)c(=O)oc12	i	i	nt	+	nt
CC1CCCC(NC(=O)CSc2nnc(-c3cccnc3)n2N)C1C (configuration not stated)	i	i	i	i	i
COC(=O)c1c(C)noc1-c1ccc(Cl)cc1	i	nt	i	-64	nt
Cn1cc(-c2cc3n(n2)CCC(=O)N3CCCC(=O)Nc2ccccc2Cl)c2ccccc21	i	i	nt	-62	nt
Cn1c(N=Cc2ccc([N+](=O)[O-])cc2)c(N)c(=O)n(C)c1=O	i	i	i	i	i
O=C(NCc1ccccc1Cl)c1cccc2c1C(=O)c1ccc(-c3ccc(OC(F)(F)F)cc3)cc1S2(=O)=O	i	nt	i	nt	nt
CCOc1ccc(CNC(=O)CCS(=O)(=O)c2cc3c4c(c2)CCN4C(=O)CC3)cc1	i	i	nt	i	nt
Cc1ccc(-c2nnc(SCC(=O)N(C)C)nc2-c2ccc(C)cc2)cc1	i	i	i	-60	?
Cc1ccc(-n2c(SCC(=O)Nc3ccc4c(c3)OCO4)nc3c([nH]c4ccccc43)c2=O)cc1	i	i	nt	i	nt
CCc1nc2cc(C(=O)N(C)CC3COCCO3)cc(NC(=O)c3ccccc3OC)c2n1C (configuration not stated)	i	nt	nt	nt	nt
COc1ccc2nc(NC(=O)c3ccc(-n4nc(C)cc4C)cc3)sc2c1	i	i	i	-105.8	i
CN(Cc1ccco1)Cc1cc(-c2ccnc3cc(Cl)ccc23)ccc1O	i	nt	nt	nt	nt
N#CCC(CNc1ncc(C(F)(F)F)cc1Cl)OC(=O)c1ccc(Cl)cc1 (configuration not stated)	nt	i	?	-62.5	i
Cc1nnc(SCC(=O)N2CC(=O)Nc3ccccc32)n1Cc1ccccc1	i	i	i	i	?
COCCCNC(=O)c1cc(Sc2ccc(F)cc2)nc2ccccc12	i	i	?	-61	i
COc1ccc(S[C@]2(c3nc(C)no3)CC(=O)N(C(=O)c3ccccc3)[C@@H]2c2ccc(OC)cc2)cc1	nt	nt	nt	i	nt
Cc1cccc(/C=N/n2c(C3CCCCC3)n[nH]c2=S)c1	i	nt	i	nt	nt
SMILES	FMDV inh	Lassa entry inh	HCV inhibitor	HCMV antiviral	Marburg entry inh
CCCCC(Sc1nc2cc3c(cc2c(=O)n1CCCC(=O)NCc1ccc2c(c1)OCO2)OCO3)C(=O)OCC (configuration not stated)	i	?	nt	i	nt
Nc1nc(-c2ccccc2)cc(-c2ccccc2O)n1	nt	i	i	-96	i
CCOC(=O)c1c(S(=O)(=O)N2CCC(C(=O)Nc3ccccc3OC)CC2)c(C)n(CC)c1C	i	i	nt	i	nt
CCN(C(=O)c1cnc(N2CCOCC2)c2ccccc12)c1cc(C)ccc1C	i	5µM	nt	i	nt
CCOC(=O)c1ccc(N=c2sc(C(=O)OC)cc(=O)n2Cc2ccc3c(c2)OCO3)cc1	?	nt	i	i	i
CCOc1ccc(C(OC(=O)c2ccco2)C(=O)NCc2ccc(C)cc2)cc1 (configuration not stated)	i	i	i	-74.0	i
Cc1cc(=O)oc2cc(NC(=O)c3cccc(Br)c3)ccc12	i	?	i	-74	i
COCCNC(=O)C(c1ccc(C)o1)N(C(=O)c1snc(C(N)=O)c1N)c1cc(C)cc(C)c1 (configuration not stated)	nt	?	i	-78.5	i
COc1ccc2nc(NC(=O)Nc3ccccc3OC)sc2c1	i	?	?	i	?
CN1CCN(Cc2ccc(OCc3ccccc3)cc2)CC1	i	?	5.6µM	i	?
Nc1c(C(=O)Nc2ccccc2)c2nc3ccccc3nc2n1CCCN1CCOCC1	?	i	22µM	i	?
CCOC(=O)NC(=S)Nc1cccc(C)n1	i	nt	nt	-63	nt
COc1ccc(/C=C/C(=O)Nc2ccc(Cl)c(Cl)c2)cc1OC	?	i	nt	-81	nt
O=C1c2cc([N+](=O)[O-])cc3cc([N+](=O)[O-])cc(c23)C(=O)N1c1ccccn1	13µM	?	?	i	?
Cc1ccc2ccc(C(Nc3ccccc3)c3ccc(F)cc3)c(O)c2n1 (configuration not stated)	i	nt	nt	-61	nt
O=C(NCc1nnc2c(C(F)(F)F)cc(Cl)cn12)c1ccc2c(c1)OCO2	i	nt	i	i	nt
COCc1c(C(=O)NC2CCCCC2)cnn1-c1nccc(-c2cc(C)sc2C)n1	i	nt	nt	nt	nt
CCc1[nH]nc(C(=O)NC2CCCc3c2cnn3-c2cc(C)cc(C)c2)c1C (configuration not stated)	i	?	i	?	3.55µM
COc1ccc(-c2cc(C(F)(F)F)nc(N3CCOCC3)n2)cc1OC	i	i	3.2µM	i	i
O=C(O[C@H]1CC[C@@]23CCCN2C(=O)CCC[C@H]3[C@H]1Cc1ccccc1)N1CCN(c2ccccc2)CC1	nt	nt	nt	i	nt
COc1ccc(C(=O)NC(=S)NNC(=O)c2ccc(C)cc2)cc1	i	nt	?	i	nt
CCOc1ccc(NS(=O)(=O)c2ccc(NC(=S)NC(C)=O)cc2)cc1	i	?	?	-62	i
Cc1ccc2c(CN3CCCCC3)cc(=O)oc2c1	i	i	i	-77	i
COc1ccc(N2CCN(CCCNC(=O)c3cc(Nc4ccc(OC)cc4OC)nc4ccccc34)CC2)cc1	22µM	?	nt	i	nt
Cn1nccc1-c1ccc(C(=O)NCc2ccco2)c2occc12	i	nt	nt	i	nt
SMILES	FMDV inh	Lassa entry inh	HCV inhibitor	HCMV antiviral	Marburg entry inh
O=C(Nc1cccc(F)c1)N1CCC2(CC1)CCN(C(=O)c1csnn1)CC2	i	nt	nt	nt	nt
CC1CCCN(c2nc3c(-c4ccc(Cl)cc4)nnn3c3ccccc23)C1 (configuration not stated)	i	?	nt	i	i
O=c1[nH]c(=O)n(Cc2ccccc2)c2nc(-c3ccc(Oc4ccc(F)cc4)c([N+](=O)[O-])c3)n(CCO)c12	i	?	?	-64	?
COc1ccc(OC)c(/C=N/NC(=O)CCN2CCN(C(c3ccccc3)c3ccccc3)CC2)c1	i	?	10µM	i	10µM
C=C1C[C@@]23CC[C@H]4[C@@](C)(CCC[C@@]4(C)C(=O)O)[C@@H]2CC[C@]1(O)C3	nt	i	nt	nt	i
O=C(CCCc1c[nH]c2ccccc12)NCc1ccccc1F	i	7.9µM	i	i	i
CCOC(=O)C(=CNc1cc(Cl)c(-c2ccco2)c(Cl)c1)C(=O)OCC	i	nt	13µM	i	nt
CCOC(=O)c1ccc(N2CCCCC2)c(NS(=O)(=O)c2cccc(C(F)(F)F)c2)c1	i	nt	i	-65	nt
